aSyn UTR inh: MLPCN primary screen, SNCA 5' untranslated region; alpha-synuclein 5'UTR reporter, inhibitor activity; inhibition, % (tested at 7.5 µM); hit rate 0.82% among 300,000; in the data active = inhibition above about 60%; inconclusive = no clear call, values can overlap the other calls;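 also: H4 neuroglioblastoma cells stably carrying SNCA 5'UTR luciferase fusion; 0% = DMSO wells and 100% = positive control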
BaF3 parental: counter-screen for JAK2V617F inhibitors: parental Ba/F3 viability inhibitors; CellTiter-Glo ATP luminescence; inhibition, % at 5.6 µM; hit rate 1.1% among 220,000; AID 1486;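 active = inhibition above a per-campaign cutoff, the mean inhibition of all tested compounds plus 3 SD, cut at about 27% in these data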;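 also: 0% = DMSO wells and 100% = JAK Inhibitor I control wells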
Ba/F3 V617F tox: reduce viability of Ba/F3 cells dependent on JAK2V617F. Ba/F3 EpoR-JAK2V617F viability, ATP luminescence. hit rate 1.1% among 220,000. inhibition, % at 5.6 µM;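 active = inhibition above the campaign mean plus 3 SD over all tested compounds, cut at about 24% in these data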;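 also: cytokine-independent growth of Ba/F3 cells driven by EpoR plus mutant JAK2; 0% = DMSO-treated cells and 100% = JAK inhibitor I control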
APP 5UTR inh: APP translation inhibition | SH-SY5Y APP 5'UTR-luciferase reporter, luminescence | inhibition, % at 2 µM | hit rate 0.82% among 190,000;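 active = inhibition above a set limit, derived from the sample mean plus 3 SD, cut at about 45% in these data; inconclusive = one replicate passes the limit while the other fails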
IEC-6 tox-1: IEC-6 cytotoxicity, counter-screen for KLF5 inhibitors | inhibition, % at 5 µM | hit rate 0.78% among 290,000 | luminescence viability;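 also: 0% = plate median of test compound wells and 100% = cytotoxic reference compound wells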
KLF5 inh: suppresses KLF5 promoter-driven expression | inhibition, % at 5 µM | DLD-1 KLF5 promoter-luciferase reporter, luminescence | hit rate 0.23% among 290,000;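 active = inhibition above a per-plate limit of that plate's mean compound inhibition plus 3 SD, cut at about 60% in these data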;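 also: 0% = DMSO wells and 100% = LY294002 at 200 µM; higher means less KLF5 promoter-driven luciferase light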
KLF5 confirm: KLF5 inhibition, confirmation assay. DLD-1 KLF5 promoter firefly luciferase reporter, luminescence. shares compounds with KLF5 inh. hit rate 79% among 610. inhibition, % at 4 µM. AID 1834;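 active = inhibition above a set limit taken from the earlier primary screen, cut at about 63% in these data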;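 also: 0% = DMSO wells and 100% = LY294002 at 200 µM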
IEC-6 tox-2: kills rat IEC-6 cells in KLF5 counter-screen; IEC-6 rat intestinal cells, viability luminescence; hit rate 56% among 610; shares compounds with KLF5 inh; AID 1905; inhibition, % at 4 µM; in the data active = inhibition above about 23%;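 also: cells exposed to compounds for 48 hours before viability read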
IEC-6 tox confirm: IEC-6 cytotoxicity, confirmation assay | shares compounds with IEC-6 tox-1 | IEC-6 rat intestinal epithelial viability, luminescence | inhibition, % at 5 µM | hit rate 63% among 1,900 | AID 1907;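 also: 0% = vehicle and 100% = reference cytotoxic drug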
An asterisk follows results filed as active; ? = inconclusive; · = not tested or not shown. A selection: hits, their analogues and other compounds. The true share with any hit is near 2.1%. Rule as the data show it, unless noted: active = inhibition above about 22%; inactive = the rest.

SMILES | aSyn UTR inh | BaF3 parental | Ba/F3 V617F tox | APP 5UTR inh | IEC-6 tox-1 | KLF5 inh | KLF5 confirm | IEC-6 tox-2 | IEC-6 tox confirm
CCOC(=O)CC1COCCN1C(=O)c1ccc2oc(Cc3ccccc3)nc2c1 (configuration not stated) | -132 | · | · | · | -9 | -71 | · | · | ·
Cc1ccc(C(=O)NCC#N)cc1 | 1 | 8 | -1 | -2 | -10 | -21 | · | · | ·
Cc1ccccc1-c1ocnc1C(=O)Nc1ccccc1NC(=O)c1ccccn1 | -3 | · | · | · | 23* | -5 | · | · | 8
COc1ccnc(N=CNOCc2cccc(C(F)(F)F)c2)c1C#N | -6 | 2 | 2 | -47 | 4 | -7 | · | · | ·
O=C1CCCC(=NCc2ccco2)C1 | 10 | -1 | -2 | 20 | 2 | -7 | · | · | ·
CCOC(=O)C1CCN(C(=O)CN2C(=O)CSc3ccc(S(=O)(=O)N4CCOCC4)cc32)CC1 | 12 | · | · | · | 2 | -26 | · | · | ·
CCOC(=O)c1[nH]c2c(c1C)C(=O)CC(c1ccco1)C2 (configuration not stated) | 73* | 88* | 87* | 96* | 89* | 83* | 90* | 66* | 63*
CC(C)(C)C(=O)OCc1nc(-c2ccc(F)cc2)cs1 | -106 | 3 | -5 | · | 1 | -1 | · | · | ·
O=[N+]([O-])c1ccc(C[n+]2cc(-c3ccccc3)n3c2CCCCC3)cc1 | 3 | 10 | -3 | 4 | 0 | 10 | · | · | ·
CCCCn1c(N)c(N(CCOC)C(=O)CSc2n[nH]c(-c3ccc(OC)cc3)n2)c(=O)[nH]c1=O | 8 | · | · | · | 0 | -14 | · | · | ·
CCOc1ccc(/C=N/Nc2ccc(Cl)nn2)c(O)c1 | 34 | · | · | · | 94* | 82* | 31 | -2 | 5
Cc1ccc(C(=O)N/N=C/c2cc(Br)ccc2O)cn1 | 3 | · | · | · | 84* | 83* | 87* | 9 | 13
Cc1cc(C)c(C(=O)COC(=O)c2cc([N+](=O)[O-])ccc2N2CCOCC2)cc1C | 6 | · | · | · | · | · | · | · | ·
CC(C)Oc1ccccc1C1CC(=O)Nc2cc3c(cc21)OCCO3 (configuration not stated) | 73* | 78* | 74* | 95* | 88* | 80* | 98* | 90* | 56*
Cc1ccc(C(=O)N2CCN(c3ccc(NC(=O)Cc4ccccc4)cc3)CC2)cc1 | 6 | · | · | · | -4 | -5 | · | · | ·
O=C(N=Nc1c(O)[nH]c2ccc(Br)cc12)c1ccccc1-n1cccc1 | · | 77* | 77* | 92* | 55* | 42 | · | · | 54*
Cc1ccc(-c2nnc(SCC(=O)Nc3ccccc3F)o2)cc1 | 92* | 21 | 15 | 36 | 28* | 100* | 66* | 5 | 17
CCOc1cccc(/C=N/NC(=O)c2ccc3c(c2)OCCO3)c1O | 42 | · | · | · | 11 | 65* | 93* | -1 | ·
CCOc1ccc(-c2cccc(NS(=O)(=O)c3ccc([N+](=O)[O-])cc3)c2)nn1 | 10 | · | · | · | · | · | · | · | ·
COc1ccc(CCNc2nnc(Sc3nnnn3-c3ccccc3)s2)cc1OC | 120* | 96* | 93* | 94* | 93* | 65* | 80* | 70* | 77*
CC(COc1ccc(C(C)C)cc1)NC(=O)c1ccc(Br)o1 (configuration not stated) | 6 | · | · | · | 0 | -28 | · | · | ·
COc1ccc(C2=NOC(C(=O)NCc3ccc(F)cc3)C2)cc1OC (configuration not stated) | 82* | 82* | 79* | 96* | 88* | 85* | 79* | 63* | 58*
CCN1C(=O)[C@H]2[C@@H](c3ccc(-c4ccc(OC)cc4)cc3)N3CCCC[C@@]3(C(=O)OC)[C@H]2C1=O | 19 | · | · | · | · | · | · | · | ·
Brc1ccc2c(c1)CN1CCCC1=N2 | 23 | · | · | · | 34* | -7 | · | · | 12
O=C1NC(c2ccco2)Nc2sc3c(c21)CCN(Cc1ccccc1)C3 (configuration not stated) | · | 6 | -4 | 13 | -4 | -9 | · | · | ·
SMILES | aSyn UTR inh | BaF3 parental | Ba/F3 V617F tox | APP 5UTR inh | IEC-6 tox-1 | KLF5 inh | KLF5 confirm | IEC-6 tox-2 | IEC-6 tox confirm
Cn1cccc1/C=C1\SC(=Nc2ccc(O)cc2)NC1=O | -47 | 87* | 89* | · | 90* | 46 | · | · | 66*
CCc1c(C)[nH]n(-c2nc(-c3ccccc3)cs2)c1=O | -21 | 3 | -4 | -34 | 2 | -43 | · | · | ·
O=C(CSc1n[nH]c(-c2ccccn2)n1)Nc1ccc(Cl)cc1 | 74* | · | · | · | 44* | 73* | 63* | 18 | 29*
COc1ccc2c(c1)C(C)=CC(C)(C)N2S(=O)(=O)c1ccc(C)cc1 | -63 | 74* | 70* | 84* | 81* | 87* | 88* | 55* | 53*
COc1cccc(NC(=O)CCSc2ccc(C)cc2)c1 | -1 | 3 | 1 | -10 | 5 | 12 | · | · | ·
O=C(CCn1c(=O)c2cccn2c2cccnc21)N1CCN(c2cccc(Cl)c2)CC1 | 13 | · | · | · | 4 | -20 | · | · | ·
CCOc1ccc(S(=O)(=O)NC2CCCCC2C)cc1 (configuration not stated) | 9 | · | · | · | 3 | -10 | · | · | ·
CCCCC(=O)NC(c1ccccc1OC)c1ccc2cccnc2c1O (configuration not stated) | 101* | 38* | 47* | · | 24* | 76* | 94* | 48* | 57*
Cc1nn(Cc2noc(C(=O)NC3CCC(C)CC3)n2)c(C)c1Br (configuration not stated) | 16 | · | · | · | 35* | -16 | · | · | 24*
CC1=C(C(=O)OCc2ccc3c(c2)OCO3)C(c2ccc(Cl)cc2)NC(=O)N1 (configuration not stated) | 41 | 76* | 74* | 78* | 82* | 54 | · | · | 72*
CCOc1ccccc1C1CC(=O)Nc2cc3c(cc21)OCO3 (configuration not stated) | 66* | 75* | 79* | 90* | 83* | 74* | 91* | 65* | 57*
CCC[N+]1(CC#CCC(c2ccccc2)c2ccccc2)CCCCC1 | 3 | · | · | · | 15 | 23 | · | · | ·
Cc1cc2nc(-c3ccc[nH]c3=O)[nH]c2cc1C | 77* | · | · | · | 40* | 83* | 61 | 16 | 33*
COCCCNC(=S)N/N=C/c1cccc(OC)c1O | · | 0 | -3 | · | 60* | 40 | · | · | 18
CCCC1=Nc2cc(C(=O)NCCCOCC)ccc2Sc2ccccc21 | 67* | 91* | 93* | 97* | 97* | 80* | 86* | 71* | 74*
COc1ccc(CN(C(=O)c2snc(C(N)=O)c2N)C(C(=O)NC2CCCC2)c2ccco2)cc1 (configuration not stated) | 3 | · | · | · | -3 | -17 | · | · | ·
